From PubChem BioAssay
TRHR agonist – activates the human TRH receptor. P34981. TRHR cells, calcium flux fluo-8, FDSS agonist mode. activation, % at 2 µM. 360,000 compounds, 0.18% hits. AID 493084; also: 0% is about no effect
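TRHR-expressing cells, plated overnight in medium with 10% serum, were loaded with fluo-8 calcium dye at room temperature. After a 10 s baseline, library compound was pin-added and calcium release was recorded kinetically (ex 480/em 530) as agonist response.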
D1 potentiator – enhances dopamine response at the human D1 receptor. P21728. HEK293 TREx D1 cells, calcium flux, dopamine EC20 potentiation. potentiation, % at 10 µM. 360,000 compounds, 0.036% hits; in the data active = potentiation above about 30%; also: 0% is about no effect
Target sequence (P21728 whole entry, looked up): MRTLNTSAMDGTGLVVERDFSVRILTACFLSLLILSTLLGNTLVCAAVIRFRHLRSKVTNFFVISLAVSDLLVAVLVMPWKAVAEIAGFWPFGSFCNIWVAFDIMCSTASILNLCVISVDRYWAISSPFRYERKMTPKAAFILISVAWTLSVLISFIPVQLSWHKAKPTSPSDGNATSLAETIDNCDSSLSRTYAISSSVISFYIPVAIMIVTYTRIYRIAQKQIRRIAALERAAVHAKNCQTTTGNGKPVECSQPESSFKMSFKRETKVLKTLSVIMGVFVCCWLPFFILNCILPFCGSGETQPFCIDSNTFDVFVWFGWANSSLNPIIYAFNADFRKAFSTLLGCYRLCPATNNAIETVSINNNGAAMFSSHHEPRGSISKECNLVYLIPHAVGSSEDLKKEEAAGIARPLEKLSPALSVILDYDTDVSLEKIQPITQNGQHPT
D1 antagonist – blocks dopamine activation of the human D1 receptor. P21728. HEK293 TREx D1 cells, calcium flux, dopamine EC80; hits give low values. activity change, negative = inhibition, % at 10 µM. 360,000 compounds, 3.2% hits. AID 504652; in the data active = activity change below about -30%; also: % is scaled to controls: 0 for no effect and ±100 for the full control effect
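Compound effects on dopamine-evoked calcium signalling were measured in tetracycline-induced HEK293 Trex D1 cells. Dopamine at EC80 followed a 180 s compound pre-read, and fluorescence was tracked kinetically for 180 s more.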
TRHR enhancer – allosterically enhances the human TRH receptor | TRHR cells, fluo-8 calcium fluorescence, EC20 TRH enhancement | enhancement, % at 2 µM | 360,000 compounds, 0.66% hits | AID 493056; in the data active = enhancement above about 30%; also: 0% is about no effect
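Enhancer read-out: after compound pinning and an initial kinetic agonist-mode read, an EC20 of TRH (10 nM final) was injected and fluo-8 calcium signal (Ex 480/Em 530) followed at 1 s/cycle for 100 cycles in TRHR-expressing cells.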
D1 ag – human D1 receptor agonism; activation, % at 2 µM; HEK293 T-REx D1 cells, calcium flux, agonist mode; P21728; 360,000 compounds, 1% hits; AID 504660; also: 0% is about no effect
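Inducible HEK293 T-REx D1 cells, force-coupled to calcium signalling, were plated at 4000 cells/well with tetracycline and held overnight at 30 C. After no-wash calcium dye loading, compound-evoked calcium rise over 180 s flagged agonists.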
* marks the source's active call; other numbers are inactive results; . = no result shown; ! = repeats disagree. Compounds with a hit are over-represented: about 4.6% of the library has one in this group of screens. Rule as the data show it, unless noted: active = activation above about 30%; inactive = the rest.

SMILES	TRHR agonist	D1 potentiator	D1 antagonist	TRHR enhancer	D1 ag
CN(C)c1ccc(/C=C/C=N/Nc2nc(N3CCOCC3)nc(N3CCOCC3)n2)cc1	1	-8	-35*	8	-1
COc1cc(C(=O)Nc2ccc(C(C)=O)cc2)c(Br)c(OC)c1OC	-1	-3	-3	-2	6
COC(CNC(=O)c1ccc(N2CCc3ccccc32)c([N+](=O)[O-])c1)OC	1	-5	-31*	-3	10
O=C(O)c1ccc(CN2C(=O)CSC2=S)cc1	3	-8	12	-5	31*
Cc1cc2nc(C)c(=O)n(C)c2cc1C	0	-8	-38*	11	-1
Cc1onc(-c2ccccc2)c1C(=O)Nc1nnc(C(C)C)s1	0	1	10	1	4
O=C(NCC(c1ccc2c(c1)OCO2)N1CCN(c2ccccc2F)CC1)c1ccccc1F (configuration not stated)	0	-4	7	3	1
Cc1ccc(Cc2nc3ccccc3nc2SCC(=O)Nc2ccc3c(c2)OCO3)cc1	0	-1	-11	-7	0
CCC(C)NC(=O)CSc1nc2n[nH]c(C)c2c(=N)n1-c1cc(Cl)ccc1C (configuration not stated)	0	-4	-4	6	2
CN1CCN(c2ccc(-c3cc(O)c4ncccc4c3)cc2)CC1	0	-2	1	-1	6
CCN(CC)S(=O)(=O)c1cc(NC(=O)c2ccc(Br)s2)ccc1C	2	-3	-33*	-23	27
COc1ccc(C(=O)NCCN2CCOCC2)cc1S(=O)(=O)Nc1ccc(C)cc1	0	10	-36*	0	6
N#Cc1nc(Cc2cccc3ccccc23)oc1NCCCn1ccnc1	0	-6	7	4	9
Oc1ccc(/C=C/c2ccc3ccccc3n2)cc1	0	-5	9	1	2
COCCNC(=O)c1cccc(C)c1[N+](=O)[O-]	0	0	-33*	2	1
CCOc1cc(C(=O)NCCN2C(=O)S/C(=C\c3cccnc3)C2=O)cc(OCC)c1OCC	-1	-5	-49*	5	4
CCOC(=O)c1[nH]c(C)c(CCC(=O)Nc2ccc(Br)c(C)c2)c1C	-1	-4	-5	0	-1
COC(=O)c1c(-c2cccs2)csc1NC(=O)c1ccc(OC)c(OC)c1	1	-2	1	-9	3
Cc1ccc(OC(C)C(=O)Nc2ccccc2C(=O)NCc2cccnc2)cc1C (configuration not stated)	-1	17	-6	2	0
Cc1coc2cc3oc(=O)c(CCC(=O)N4CCCCC4)c(C)c3cc12	2	-2	0	-7	15
COc1cc(C2C=C(C(=O)O)Nc3ncnn32)ccc1O (configuration not stated)	1	-3	-10	5	4
Cc1noc(C)c1C(=O)Nc1nc(-c2ccc([N+](=O)[O-])cc2)cs1	0	-8	-51*	-6	25
COc1ccc(NC(=O)NNC(=O)COc2ccc3ccccc3c2)cc1OC	0	9	-49*	-6	1
O=C(c1ccncc1)N1CCN(S(=O)(=O)c2cccc(C(F)(F)F)c2)CC1	0	4	1	-5	0
CCCOc1ccc(/C=C/C(=O)Nc2sc(C)c(C)c2C(=O)OCC)cc1OC	0	1	-13	0	1
SMILES	TRHR agonist	D1 potentiator	D1 antagonist	TRHR enhancer	D1 ag
CCOC(=O)CNC(=O)C1CCCc2c1[nH]c1ccc(Cl)cc21 (configuration not stated)	0	-3	-35*	-2	16
CNCC[C@@H](Oc1ccc(C(F)(F)F)cc1)c1ccccc1	6	.	.	3	46*
CC(C)Sc1oc(-c2ccco2)nc1S(=O)(=O)c1ccccc1	0	6	-48*	9	1
C[C@H]1O[C@H](O[C@H]2[C@H](O[C@@H]3CC[C@@]4(C)C(CC[C@]5(C)C4CC=C4[C@@H]6CC(C)(C)CC[C@]6(C(=O)O[C@@H]6O[C@H](CO)[C@@H](O)[C@H](O)[C@H]6O)CC[C@]45C)C3(C)C)O[C@H](C(=O)O)[C@@H](O)[C@@H]2O)[C@@H](O)[C@@H](O)[C@@H]1O (some centres not stated)	0	1	30	-4	6
Clc1ccc(CNC2CCCC2)c(Cl)c1	0	5	10	8	2
O=C(c1ccc(F)cc1)C1CCN(C(=S)NCC2CCCO2)CC1 (configuration not stated)	0	1	-35*	-4	16
Cc1ccc(C(=O)CCC(=O)OCC(=O)Nc2nnc(-c3ccccc3)o2)cc1	0	-2	-50*	40*	4
CC(C)CCNC(=O)c1ccc2c(c1)NC(=O)C(CS(=O)(=O)Cc1cccc(Br)c1)N2 (configuration not stated)	-2	-10	-42*	0	5
O=C(c1ccccc1)c1ccc(Sc2ccc([N+](=O)[O-])cc2)cc1	-1	-2	-31*	-1	16
O=C(NCc1ccncc1)c1nc(-c2cccs2)no1	0	2	-12	-2	8
CCOc1ccc(CNC(=O)c2cccn2-c2nnc(N3CCCCC3)s2)cc1OC	0	-1	-2	-6	1
Cc1c(CC(=O)NCc2ccc(F)cc2)c(=O)oc2cc(O)c(Cl)cc12	0	-2	-14	22	2
COC(=O)c1sc(N)c(C(=O)OC)c1COC(=O)CNS(=O)(=O)c1cccc(C#N)c1	0	6	-33*	9	1
Fc1ccc(CNCCCSc2nnnn2-c2ccccc2)cc1	-1	5	-43*	6	161*
CN1CC2=Cc3ccccc3OC23Oc2ccccc2C=C3C1	0	-16	-51*	0	13
CC(=O)c1ccc(OCc2cc(C(=O)N3CCC[C@H]3CO)no2)cc1	0	-3	-25	0	3
CCOC(=O)C1(CCOc2ccccc2)CCN(Cc2ccc(OC)c(O)c2)CC1	-1	0	-71*	-1	27
CCN(CC)C(=O)Cn1c(=O)n(Cc2ccc(C(=O)NCCc3ccc(OC)c(OC)c3)cc2)c(=O)c2ccccc21	-1	2	-4	-6	-1
O=C(NCC(c1ccc(F)cc1)N1CCOCC1)c1ccccc1F (configuration not stated)	0	-9	-39*	-3	1
Clc1ccc(-c2noc(-c3cccnc3NCc3ccco3)n2)cc1	0	1	-3	-3	-1
COc1ccc(Cl)c(NC(=O)NCCN2CCN(c3ccccc3)CC2)c1	0	-6	-65*	0	7
COc1ccc(-c2noc(-c3ccc(N4CCC(C)CC4)c([N+](=O)[O-])c3)n2)cc1OC	1	-5	-42*	-6	20
